Measurements: PubChem BioAssay (NCI)
About 83,000 compounds went through this panel and 20% of them were active in at least one assay; those are over-represented in the sample as a whole.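 Results are percent growth after 48 hours of single-concentration exposure. 100 means growth as in untreated cells, lower positive values show inhibition; negative values down to -100 show cell death.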 Activity calls are given as the source filed them. The calls were made as follows: active = growth percent below 10; inactive = the rest.

Key:
Assay in all cases: NCI-60 one-dose screen, 48 h (100 = growth as untreated, 0 = no growth, -100 = all killed)
Conditions in all cases: 10 µM
HT29 colon = test system: HT29 colon
SNB-75 CNS = test system: SNB-75 CNS
SNB-19 CNS = test system: SNB-19 CNS
U251 CNS = test system: U251 CNS
PC-3 prostate = test system: PC-3 prostate
SK-MEL-5 melanoma = test system: SK-MEL-5 melanoma
UACC-62 melanoma = test system: UACC-62 melanoma
LOX IMVI melanoma = test system: LOX IMVI melanoma
SK-MEL-28 melanoma = test system: SK-MEL-28 melanoma
SK-MEL-2 melanoma = test system: SK-MEL-2 melanoma

Measured: growth

COc1ccc2c(c1)C(=O)c1c-2c(OCCN(C)C)nc2cc(OC)c(OC)cc12
inactive: HT29 colon 30.1% | SNB-75 CNS 51.7% | SNB-19 CNS 57.1% | U251 CNS 50.5% | PC-3 prostate 69.2% | SK-MEL-5 melanoma 89.7% | UACC-62 melanoma 83.1% | SK-MEL-28 melanoma 112% | SK-MEL-2 melanoma 54.3%
active: LOX IMVI melanoma -36.6%

O=C1/C(=C\c2cn(C(=O)c3ccc(Cl)cc3)c3ccccc23)c2ccccc2N1C(=O)c1ccc(Cl)cc1
inactive: HT29 colon 70.4% | SNB-75 CNS 54.4% | SNB-19 CNS 98.2% | U251 CNS 74.2% | PC-3 prostate 65.7% | SK-MEL-5 melanoma 74.9% | UACC-62 melanoma 88.9% | LOX IMVI melanoma 67.2% | SK-MEL-28 melanoma 103% | SK-MEL-2 melanoma 49.8%

CCN1CCC2(CC1)OC(c1ccccc1)C(c1ccccc1)O2 (stereo not given)
inactive: HT29 colon 96% | SNB-75 CNS 88.2% | SNB-19 CNS 112% | U251 CNS 109% | PC-3 prostate 89.1% | SK-MEL-5 melanoma 105% | UACC-62 melanoma 115% | LOX IMVI melanoma 90.8% | SK-MEL-28 melanoma 107% | SK-MEL-2 melanoma 105%

Cc1nc2c(c(=O)[nH]1)OCN(Cc1ccccc1)C2
inactive: HT29 colon 105% | SNB-75 CNS 89.6% | SNB-19 CNS 97.2% | U251 CNS 108% | PC-3 prostate 89.1% | SK-MEL-5 melanoma 102% | UACC-62 melanoma 105% | LOX IMVI melanoma 101% | SK-MEL-28 melanoma 105% | SK-MEL-2 melanoma 130%

CCN(CC)CCN1CC(=O)Nc2cc(Cl)ccc21
inactive: HT29 colon 112% | SNB-75 CNS 92.1% | SNB-19 CNS 104% | U251 CNS 99.7% | PC-3 prostate 90.8% | SK-MEL-5 melanoma 98.6% | UACC-62 melanoma 94.4% | LOX IMVI melanoma 102% | SK-MEL-28 melanoma 115% | SK-MEL-2 melanoma 104%

CN1c2ccccc2[C@]2(Cc3ccccc3)Cc3ccccc3N[C@H]12
inactive: HT29 colon 86.9% | SNB-75 CNS 89.6% | SNB-19 CNS 104% | U251 CNS 106% | PC-3 prostate 100% | SK-MEL-5 melanoma 108% | UACC-62 melanoma 87.5% | LOX IMVI melanoma 104% | SK-MEL-28 melanoma 99.7% | SK-MEL-2 melanoma 95%

COc1ccc(Nc2ncnc3c2c(SC)nn3-c2ccccc2)cc1
inactive: HT29 colon 87.2% | SNB-75 CNS 65.8% | SNB-19 CNS 91.6% | U251 CNS 84.1% | PC-3 prostate 70.4% | SK-MEL-5 melanoma 94.8% | UACC-62 melanoma 86.4% | LOX IMVI melanoma 92.7% | SK-MEL-28 melanoma 99.1% | SK-MEL-2 melanoma 86.8%

CCCCCCCC(C)NCCO (stereo not given)
inactive: HT29 colon 103% | SNB-75 CNS 99.4% | SNB-19 CNS 109% | U251 CNS 108% | PC-3 prostate 105% | SK-MEL-5 melanoma 101% | UACC-62 melanoma 113% | LOX IMVI melanoma 92.8% | SK-MEL-28 melanoma 112% | SK-MEL-2 melanoma 106%

Cn1c([N+](=O)[O-])cnc1/C=C1\Oc2cc(Cl)ccc2C1=O
inactive: SNB-75 CNS 65.6% | SNB-19 CNS 15.6%
active: HT29 colon -25.4% | U251 CNS -9% | PC-3 prostate -12.5% | SK-MEL-5 melanoma -77.4% | UACC-62 melanoma 7.22% | LOX IMVI melanoma -60.3% | SK-MEL-28 melanoma -9.7% | SK-MEL-2 melanoma -55.2%

Clc1ccc(Nc2ccnc(NCCCNc3ccnc4cc(Cl)ccc34)n2)cc1
active: HT29 colon -69.3% | SNB-75 CNS -89.2% | SNB-19 CNS 4.15% | U251 CNS -93.2% | PC-3 prostate -27.5% | SK-MEL-5 melanoma -100% | UACC-62 melanoma -90.5% | LOX IMVI melanoma -77.5% | SK-MEL-28 melanoma -92.1% | SK-MEL-2 melanoma -91%

CCCCN(CCCC)c1cc(C(=O)CCCCCN)c2ccccc2n1
active: HT29 colon -38% | U251 CNS -77.9% | PC-3 prostate -93.2% | LOX IMVI melanoma -18%
inactive: SNB-75 CNS 105% | SNB-19 CNS 105% | SK-MEL-5 melanoma 98.3% | UACC-62 melanoma 105% | SK-MEL-28 melanoma 118% | SK-MEL-2 melanoma 87.9%

CS(=O)(=O)Nc1cccc(-c2cc(-c3ccccc3Cl)c(C#N)c(N)n2)c1
active: SNB-75 CNS -26.4%
inactive: HT29 colon 15.6% | SNB-19 CNS 49% | U251 CNS 24.7% | PC-3 prostate 22.3% | SK-MEL-5 melanoma 30.9% | UACC-62 melanoma 42.8% | LOX IMVI melanoma 43.7% | SK-MEL-28 melanoma 69.1% | SK-MEL-2 melanoma 38.5%

N=C(N)c1ccc(-c2ccc(-c3ccco3)o2)cc1
active: HT29 colon 5.15%
inactive: SNB-75 CNS 22.2% | SNB-19 CNS 68.4% | U251 CNS 53.5% | PC-3 prostate 59.8% | SK-MEL-5 melanoma 76% | UACC-62 melanoma 95.9% | LOX IMVI melanoma 56.9% | SK-MEL-28 melanoma 75.1% | SK-MEL-2 melanoma 108%

N=C1c2nc3n(c2C(=O)c2nc4n(c21)CCCC4)CCCC3
inactive: SNB-19 CNS 30% | U251 CNS 50.7% | PC-3 prostate 90.6% | SK-MEL-2 melanoma 82.7%
active: HT29 colon -13.7% | SNB-75 CNS -97% | SK-MEL-5 melanoma -98% | UACC-62 melanoma -85.1% | LOX IMVI melanoma -68% | SK-MEL-28 melanoma -67.2%

Clc1ccc(Nc2ccnc(NCCNc3ccnc4cc(Cl)ccc34)n2)cc1
active: HT29 colon -37.4% | SNB-75 CNS 4.36% | U251 CNS -48% | SK-MEL-5 melanoma -100% | UACC-62 melanoma -79.5% | LOX IMVI melanoma -79.5% | SK-MEL-28 melanoma -100% | SK-MEL-2 melanoma -76.1%
inactive: SNB-19 CNS 69.6% | PC-3 prostate 14.7%

CCCCOC(=O)Oc1ccc(C(=O)Oc2ccc(OCC)cc2)cc1
inactive: HT29 colon 108% | SNB-75 CNS 111% | SNB-19 CNS 102% | U251 CNS 88.9% | PC-3 prostate 93.2% | SK-MEL-5 melanoma 102% | UACC-62 melanoma 104% | LOX IMVI melanoma 96.3% | SK-MEL-28 melanoma 109% | SK-MEL-2 melanoma 112%

COc1ccc(OC)c2c1C(=O)CC2C (stereo not given)
inactive: HT29 colon 108% | SNB-75 CNS 93% | SNB-19 CNS 99.6% | U251 CNS 100% | PC-3 prostate 97.5% | SK-MEL-5 melanoma 94.4% | UACC-62 melanoma 96.4% | LOX IMVI melanoma 100% | SK-MEL-28 melanoma 101% | SK-MEL-2 melanoma 121%

COc1ccc(/C=C2/CN(C(=O)c3ccc(C)cc3)C/C(=C\c3ccc(OC)cc3)C2=O)cc1
inactive: HT29 colon 32.9% | SNB-75 CNS 82.7% | SNB-19 CNS 98.5% | U251 CNS 89.4% | PC-3 prostate 68.6% | SK-MEL-5 melanoma 89.1% | UACC-62 melanoma 86.4% | LOX IMVI melanoma 42.1% | SK-MEL-28 melanoma 116% | SK-MEL-2 melanoma 95.1%

COc1ccc2c(c1)C(=O)c1c-2c(=O)n(CCCN(C)C)c2cc(OC)c(OC)cc12
inactive: HT29 colon 60.6% | SNB-75 CNS 48.9% | SNB-19 CNS 59.2% | U251 CNS 43.8% | PC-3 prostate 72.2% | SK-MEL-5 melanoma 86.8% | UACC-62 melanoma 77% | LOX IMVI melanoma 17.3% | SK-MEL-28 melanoma 111% | SK-MEL-2 melanoma 69%

CC(=O)CSC(C)=O
inactive: HT29 colon 105% | SNB-75 CNS 84.3% | SNB-19 CNS 100% | U251 CNS 98% | PC-3 prostate 86.6% | SK-MEL-5 melanoma 98.9% | UACC-62 melanoma 107% | LOX IMVI melanoma 101% | SK-MEL-28 melanoma 95.6% | SK-MEL-2 melanoma 116%

CN(C)C=Nc1cc(Cl)ccc1Cl
inactive: HT29 colon 100% | SNB-75 CNS 89.8% | SNB-19 CNS 95.3% | U251 CNS 115% | PC-3 prostate 99.8% | SK-MEL-5 melanoma 101% | UACC-62 melanoma 99.1% | LOX IMVI melanoma 102% | SK-MEL-28 melanoma 102% | SK-MEL-2 melanoma 97%

CCOC(=O)N1C/C(=C/c2ccc(F)cc2)C(=O)/C(=C/c2ccc(F)cc2)C1
inactive: SNB-75 CNS 56.8% | SNB-19 CNS 39.6% | SK-MEL-2 melanoma 21.7%
active: HT29 colon -58.8% | U251 CNS -65.6% | PC-3 prostate -25.3% | SK-MEL-5 melanoma -59.7% | UACC-62 melanoma -56.8% | LOX IMVI melanoma -84.5% | SK-MEL-28 melanoma -37.4%

O=C(N/N=C/c1ccccc1)C(Oc1ccccc1)c1ccccc1 (stereo not given)
inactive: HT29 colon 100% | SNB-75 CNS 83.9% | SNB-19 CNS 94.6% | U251 CNS 106% | PC-3 prostate 90.6% | SK-MEL-5 melanoma 93.5% | UACC-62 melanoma 74.9% | LOX IMVI melanoma 90.1% | SK-MEL-28 melanoma 93.6% | SK-MEL-2 melanoma 120%

COc1cc(/C=C/C(=O)c2ccc(Cl)cc2)ccc1OS(=O)(=O)c1ccc(C)cc1
inactive: HT29 colon 28.5% | SNB-75 CNS 105% | SNB-19 CNS 98.5% | U251 CNS 83.7% | PC-3 prostate 76.1% | SK-MEL-5 melanoma 100% | UACC-62 melanoma 79.4% | SK-MEL-28 melanoma 106% | SK-MEL-2 melanoma 108%
active: LOX IMVI melanoma 2.55%

c1ccc([I+]c2ccccc2)cc1
inactive: HT29 colon 31.4% | SNB-75 CNS 63.6% | SNB-19 CNS 85.5% | U251 CNS 70.9% | PC-3 prostate 69.8% | SK-MEL-5 melanoma 55.7% | UACC-62 melanoma 106% | LOX IMVI melanoma 43.1% | SK-MEL-28 melanoma 87.4% | SK-MEL-2 melanoma 55.3%

O=C1Nc2ccc(Cl)cc2/C1=C\c1c(-c2ccc(Cl)cc2)nc2sc(C3CC3)nn12
inactive: HT29 colon 61.8% | SNB-75 CNS 11.3% | SNB-19 CNS 74.3% | U251 CNS 52.6% | PC-3 prostate 75.6% | SK-MEL-5 melanoma 72% | UACC-62 melanoma 38.4% | LOX IMVI melanoma 26% | SK-MEL-28 melanoma 46% | SK-MEL-2 melanoma 103%

N#Cc1cccc(OCc2nc(N)nc(N)c2-c2ccc(Cl)c(Cl)c2)c1
inactive: SNB-75 CNS 51.7% | SNB-19 CNS 47.1% | U251 CNS 22% | PC-3 prostate 27.5% | SK-MEL-5 melanoma 22.4% | UACC-62 melanoma 22.7% | LOX IMVI melanoma 15.5% | SK-MEL-28 melanoma 53.4% | SK-MEL-2 melanoma 42.8%
active: HT29 colon 9.63%

O=C(Nc1cccc(-n2cc(-c3ccncc3)c(-c3cc(O)cc(Cl)c3)n2)c1)c1cc(C(F)(F)F)cc(C(F)(F)F)c1
inactive: HT29 colon 19.7% | SNB-75 CNS 52.7% | SNB-19 CNS 63.1% | U251 CNS 37.2% | PC-3 prostate 21.7% | SK-MEL-5 melanoma 64.5% | UACC-62 melanoma 69.3% | LOX IMVI melanoma 10.5% | SK-MEL-28 melanoma 63.6% | SK-MEL-2 melanoma 57.8%
